# Data: PubChem BioAssay (EPA / NIEHS)
# Inconclusive results are not listed. Calls of active or inactive are those of the source. Rule for the calls: active = hit-call score of the fitted dose curve at least 0.9, where 1 is the maximum; inconclusive = response in the unintended direction; inactive = score below 0.9.
# System: rat CYP3A1, gene 25642
# Assay: NVS_ADME_rCYP3A1: NovaScreen (NVS) CYP450-related Enzyme Activity (ADME) Assay for rat CYP3A1 (AID 2283126)
# In short: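 Cell-free recombinant CYP assay with fluorescent substrate, read 0.5 h after dosing. Screened at 10 uM in duplicate, hits at up to 20 uM in concentration-response; loss of signal versus acetonitrile baseline.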
Compound,AC50,outcome
COCC(=O)N(c1c(C)cccc1C)C(C)C(=O)OC (configuration not stated),4.46 µM (active),
Cc1ccc(N=CN(C)C=Nc2ccc(C)cc2C)c(C)c1,4.8 µM (active),
Clc1nc(Cl)nc(Nc2ccccc2Cl)n1,,inactive
CO/N=C(/C1=NOCCO1)c1ccccc1Oc1ncnc(Oc2ccccc2Cl)c1F,0.705 µM (active),
CC(C)N1C(=O)N(c2ccccc2)CSC1=NC(C)(C)C,5.84 µM (active),
COc1cc(OC)nc(NC(=O)NS(=O)(=O)c2ncccc2OCC(F)(F)F)n1,5.87 µM (active),
COC(=O)NC(=S)Nc1ccccc1NC(=S)NC(=O)OC,7.66 µM (active),

# Molecular target: human Acetylcholinesterase (AChE), ACHE (gene 43) (UniProt P22303)
# Assay: NVS_ENZ_hAChE: NovaScreen (NVS) Enzymatic Assay for human Acetylcholinesterase (AChE) (AID 2283129)
# In short: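 Cell-free colorimetric enzyme-activity assay; compounds read 0.33 hour after dosing, loss of signal vs DMSO baseline. Primary screen in duplicate at 25 uM single concentration, with active compounds retested in concentration series.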
# human Acetylcholinesterase (AChE), ACHE (gene 43), sequence (P22303 whole entry, looked up): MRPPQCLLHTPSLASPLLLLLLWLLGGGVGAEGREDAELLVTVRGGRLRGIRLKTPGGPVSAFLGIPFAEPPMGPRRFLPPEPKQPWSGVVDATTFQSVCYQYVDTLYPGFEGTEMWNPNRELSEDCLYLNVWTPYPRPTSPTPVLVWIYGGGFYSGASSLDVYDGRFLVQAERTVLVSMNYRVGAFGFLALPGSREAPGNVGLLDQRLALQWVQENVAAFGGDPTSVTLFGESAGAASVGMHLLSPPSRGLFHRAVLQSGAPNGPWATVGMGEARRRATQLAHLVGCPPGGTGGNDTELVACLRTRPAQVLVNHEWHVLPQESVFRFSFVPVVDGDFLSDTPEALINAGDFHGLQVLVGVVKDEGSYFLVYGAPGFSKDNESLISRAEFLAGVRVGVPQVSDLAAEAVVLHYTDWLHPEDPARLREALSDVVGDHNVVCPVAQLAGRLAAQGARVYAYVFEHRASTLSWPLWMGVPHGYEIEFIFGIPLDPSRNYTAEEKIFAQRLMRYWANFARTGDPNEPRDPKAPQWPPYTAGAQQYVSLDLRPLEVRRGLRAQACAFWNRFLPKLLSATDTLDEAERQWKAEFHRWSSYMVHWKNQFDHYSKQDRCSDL
Compound,outcome,AC50
CC1(C)CON(Cc2ccccc2Cl)C1=O,inactive,
CNC(=O)Oc1cccc2ccccc12,,25 µM (active)
N#CN=C1SCCN1Cc1ccc(Cl)nc1,,19.6 µM (active)

# Molecular target: human AKT serine/threonine Kinase 1 (AKT1), AKT1 (gene 207) (UniProt P31749)
# Assay: NVS_ENZ_hAKT1: NovaScreen (NVS) Enzymatic Assay for human AKT serine/threonine Kinase 1 (AKT1) (AID 2283138)
# In short: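 Cell-free recombinant enzyme with substrate; activity read by fluorescence intensity after electrophoretic mobility shift separating substrate from product, 1 h after dosing. Single-concentration duplicates at 25 uM, then singleton concentration-response up to 50 uM; loss of signal versus DMSO.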
# human AKT serine/threonine Kinase 1 (AKT1), AKT1 (gene 207), sequence (P31749 whole entry, looked up): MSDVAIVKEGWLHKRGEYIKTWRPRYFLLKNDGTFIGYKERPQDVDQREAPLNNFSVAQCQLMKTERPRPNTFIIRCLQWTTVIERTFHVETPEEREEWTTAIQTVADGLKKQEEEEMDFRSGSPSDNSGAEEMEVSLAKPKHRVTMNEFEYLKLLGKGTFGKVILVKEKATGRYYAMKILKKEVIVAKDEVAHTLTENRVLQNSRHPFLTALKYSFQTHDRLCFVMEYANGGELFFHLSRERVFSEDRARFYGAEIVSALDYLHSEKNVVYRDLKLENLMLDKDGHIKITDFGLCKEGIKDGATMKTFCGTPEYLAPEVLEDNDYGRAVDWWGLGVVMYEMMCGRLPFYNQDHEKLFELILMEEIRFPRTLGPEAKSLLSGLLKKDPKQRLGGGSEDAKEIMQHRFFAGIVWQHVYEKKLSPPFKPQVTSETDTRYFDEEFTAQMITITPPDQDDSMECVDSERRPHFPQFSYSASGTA
row,Compound,outcome
1,O=c1n(Cl)c(=O)n(Cl)c(=O)n1Cl,inactive
2,CCOc1nc(F)cc2nc(S(=O)(=O)Nc3c(Cl)cccc3Cl)nn12,inactive
3,N#Cc1c(Cl)cccc1Cl,inactive
4,Nc1c(Cl)c(Cl)nc(C(=O)O)c1Cl,inactive

# Molecular target: human Beta-secretase (BACE), BACE1 (gene 23621) (UniProt P56817)
# Assay: NVS_ENZ_hBACE: NovaScreen (NVS) Enzymatic Assay for human Beta-secretase (BACE) (AID 2283140);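 note: hits are inhibitors that reduce fluorescent substrate signal versus DMSO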
# In short: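 Cell-free fluorescence-intensity assay of recombinant BACE1 expressed in SF9 cells, read 1 hour after dosing. Loss of signal indicates reduced protease activity, fitted relative to DMSO negative control. Primary screen at 25 uM in duplicate; actives followed in concentration series.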
# human Beta-secretase (BACE), BACE1 (gene 23621), sequence (P56817 whole entry, looked up): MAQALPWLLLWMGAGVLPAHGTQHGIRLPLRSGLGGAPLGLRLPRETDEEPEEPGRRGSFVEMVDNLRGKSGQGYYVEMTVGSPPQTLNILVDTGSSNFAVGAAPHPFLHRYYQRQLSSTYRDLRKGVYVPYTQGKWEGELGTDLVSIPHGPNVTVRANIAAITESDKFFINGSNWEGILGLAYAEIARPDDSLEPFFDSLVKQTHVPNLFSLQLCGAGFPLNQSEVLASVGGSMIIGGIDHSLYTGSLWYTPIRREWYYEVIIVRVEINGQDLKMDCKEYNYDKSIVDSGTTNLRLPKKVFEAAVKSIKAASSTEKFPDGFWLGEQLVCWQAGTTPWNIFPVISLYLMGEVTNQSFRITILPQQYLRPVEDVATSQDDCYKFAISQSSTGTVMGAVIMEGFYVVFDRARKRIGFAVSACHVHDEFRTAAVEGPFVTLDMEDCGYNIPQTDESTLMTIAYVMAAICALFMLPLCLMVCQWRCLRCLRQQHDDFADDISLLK
Compound,AC50,outcome
CC1(C)C(C(=O)OC(C#N)c2cccc(Oc3ccccc3)c2)C1(C)C (configuration not stated),2.8 µM (active),
CC1(C)C(C=C(Cl)Cl)C1C(=O)OC(C#N)c1cccc(Oc2ccccc2)c1 (configuration not stated),,inactive
Cc1c(COC(=O)[C@@H]2[C@H](/C=C(\Cl)C(F)(F)F)C2(C)C)cccc1-c1ccccc1,,inactive

# Molecular target: human AKT serine/threonine Kinase 2 (AKT2), AKT2 (gene 208) (UniProt P31751)
# Assay: NVS_ENZ_hAKT2: NovaScreen (NVS) Enzymatic Assay for human AKT serine/threonine Kinase 2 (AKT2) (AID 2283141)
# In short: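 Cell-free fluorescence/electrophoretic mobility shift readout of recombinant human AKT2 activity, 1 h after chemical dosing. Duplicate primary screen at 25 uM, then singleton concentration-response up to 50 uM; loss of signal versus DMSO baseline.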
# human AKT serine/threonine Kinase 2 (AKT2), AKT2 (gene 208), sequence (P31751 whole entry, looked up): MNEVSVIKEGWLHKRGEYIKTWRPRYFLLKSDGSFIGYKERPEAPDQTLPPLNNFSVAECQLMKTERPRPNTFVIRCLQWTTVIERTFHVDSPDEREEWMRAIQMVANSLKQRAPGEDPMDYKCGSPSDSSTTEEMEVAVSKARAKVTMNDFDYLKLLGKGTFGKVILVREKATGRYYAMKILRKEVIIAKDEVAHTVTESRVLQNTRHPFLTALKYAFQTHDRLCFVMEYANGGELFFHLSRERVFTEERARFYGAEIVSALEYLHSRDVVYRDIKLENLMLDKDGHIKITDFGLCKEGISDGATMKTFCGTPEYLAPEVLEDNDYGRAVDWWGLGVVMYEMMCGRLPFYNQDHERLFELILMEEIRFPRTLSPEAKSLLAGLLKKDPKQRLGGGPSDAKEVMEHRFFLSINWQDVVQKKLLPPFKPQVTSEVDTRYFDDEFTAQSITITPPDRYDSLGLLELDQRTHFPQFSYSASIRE
row,Compound,outcome
1,O=c1n(Cl)c(=O)n(Cl)c(=O)n1Cl,inactive
2,Nc1c(Cl)c(Cl)nc(C(=O)O)c1Cl,inactive
3,CCCC(=NOCC)C1=C(O)CC(CC(C)SCC)CC1=O (configuration not stated),inactive
4,CS(=O)(=O)c1cc(C(F)(F)F)ccc1C(=O)c1cnoc1C1CC1,inactive

# Molecular target: human Caspase 8 (CASP8), CASP8 (gene 841) (UniProt Q14790)
# Assay: NVS_ENZ_hCASP8: NovaScreen (NVS) Enzymatic Assay for human Caspase 8 (CASP8) (AID 2283146)
# In short: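 E. coli-expressed enzyme was used in a cell-free fluorogenic substrate assay read 1 h after dosing. Loss of signal was scored relative to DMSO, and the primary screen was run in duplicate at 25 uM.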
# human Caspase 8 (CASP8), CASP8 (gene 841), sequence (Q14790 whole entry, looked up): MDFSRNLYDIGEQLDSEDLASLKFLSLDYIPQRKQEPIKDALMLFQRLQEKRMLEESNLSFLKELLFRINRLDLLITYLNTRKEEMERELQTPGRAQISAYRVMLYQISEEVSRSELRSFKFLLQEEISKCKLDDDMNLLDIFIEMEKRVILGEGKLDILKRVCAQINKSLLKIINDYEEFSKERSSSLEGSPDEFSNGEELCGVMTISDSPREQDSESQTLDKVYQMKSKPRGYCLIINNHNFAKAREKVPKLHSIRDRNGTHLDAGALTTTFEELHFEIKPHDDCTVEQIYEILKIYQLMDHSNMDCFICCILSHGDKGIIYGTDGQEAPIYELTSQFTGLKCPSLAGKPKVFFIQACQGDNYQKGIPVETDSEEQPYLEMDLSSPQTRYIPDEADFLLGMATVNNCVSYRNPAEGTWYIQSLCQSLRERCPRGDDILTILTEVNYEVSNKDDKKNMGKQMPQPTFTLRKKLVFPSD
row,Compound,outcome
1,CCSC(=O)N1CCCCCC1,inactive
2,CCOC(=O)C(C)OC(=O)c1cc(Oc2ccc(C(F)(F)F)cc2Cl)ccc1[N+](=O)[O-] (configuration not stated),inactive
3,Nc1c(Cl)c(F)nc(OCC(=O)O)c1Cl,inactive

# Molecular target: human Casein Kinase 2- alpha 2 beta 2 (CK2a2b2), CSNK2A1 (gene 1457) (UniProt P68400)
# Assay: NVS_ENZ_hCK2a2b2: NovaScreen (NVS) Enzymatic Assay for human Casein Kinase 2- alpha 2 beta 2 (CK2a2b2) (AID 2283147)
# Procedure: NVS_ENZ_hCK2a2b2 is a biochemical, single-readout assay that uses extracted gene-proteins in a cell-free assay. Measurements were taken 1 hour after chemical dosing in a 384-well plate.NVS_ENZ_hCK2a2b2 is one of one assay component(s) measured or calculated from the NVS_ENZ_hCK2a2b2 assay. It is designed to make measurements of enzyme activity, a form of enzyme reporter, as detected with fluorescence intensity signals by Fluorescence and electrophoretic mobility shift technology.Data from the assay component NVS_ENZ_hCK2a2b2 was analyzed into 1 assay endpoint. This assay endpoint, NVS_ENZ_hCK2a2b2, was analyzed in the positive analysis fitting direction relative to DMSO as the negative control and baseline of activity. Using a type of enzyme reporter, loss-of-signal activity can be used to understand changes in the enzymatic activity as they relate to the gene CSNK2A1. Furthermore, this assay endpoint can be referred to as a primary readout, because this assay has produced multiple assay endpoints where this one serves a enzymatic activity function. To generalize the intended target to other relatable targets, this assay endpoint is annotated to the kinase intended target family, where the subfamily is serine/threonine kinase.
# Binding assays used specific radioligands (tritiated, iodinated) with non-radioactive competitive displacement ligands in agonist or antagonist protocols (as indicated) and various reference compounds and inhibitors to titrate specific binding to receptors and transporters. Most enzyme assays (CYPs, kinases, phosphatases, proteases, HDACs) used recombinant protein and specific substrates (fluorescence mostly, some colorimetric and radioactive) and inhibitors, followed by a biochemical separation of substrate and product. All assays for the biochemical HTS were initially run in duplicate at a single concentration (10 uM for CYP450 assays and 25 uM for all others). […]
# human Casein Kinase 2- alpha 2 beta 2 (CK2a2b2), CSNK2A1 (gene 1457), sequence (P68400 whole entry, looked up): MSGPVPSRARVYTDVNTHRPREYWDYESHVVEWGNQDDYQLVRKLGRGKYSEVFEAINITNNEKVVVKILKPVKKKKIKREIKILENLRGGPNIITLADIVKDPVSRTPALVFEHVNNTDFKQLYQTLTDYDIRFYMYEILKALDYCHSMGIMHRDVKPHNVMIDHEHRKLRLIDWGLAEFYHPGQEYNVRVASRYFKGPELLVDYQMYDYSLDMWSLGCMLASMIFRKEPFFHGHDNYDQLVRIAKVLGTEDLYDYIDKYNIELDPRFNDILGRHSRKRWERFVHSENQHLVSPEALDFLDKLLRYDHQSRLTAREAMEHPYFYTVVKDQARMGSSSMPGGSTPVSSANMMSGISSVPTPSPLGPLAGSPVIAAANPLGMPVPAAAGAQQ
row,Compound,AC50
1,Clc1nc(Cl)nc(Nc2ccccc2Cl)n1,15.8 µM (active)
2,CS(=O)(=O)c1ccc(C(=O)C2C(=O)CCCC2=O)c([N+](=O)[O-])c1,8.29 µM (active)
3,Nc1c(Cl)c(F)nc(OCC(=O)O)c1Cl,18.8 µM (active)
